Assay results: PubChem BioAssay (NCATS)
Inconclusive results are not listed. Active and inactive are the calls of the source. Calls follow the shape of the dose curve; as a rule, active = well fitted curve in the direction sought with a large enough effect; inconclusive = small, poorly fitted or top-dose-only effect, or another doubt; inactive = no such curve, though single readings can be large; an effect the other way counts as inactive or inconclusive. Positions of bridges follow the written chain, without caps; N, C: chain ends. Non-standard residues stand in square brackets, D forms with d. Residues, ends and D or L forms follow the SMILES beside them. ξ: configuration not given here. *: point of attachment. Octanoyl(6-Me) = CCC(C)CCCCC(=O)*; ξThr(3R) = C[C@@H](O)C(N)C(=O)O; dDab = NCC[C@@H](N)C(=O)O; Dab = NCC[C@H](N)C(=O)O; Cbz = O=C(OCc1ccccc1)*

Key:
[1] = qHTS of pediatric cancer cell lines to identify multiple opportunities for drug repurposing: Primary screen for Rh18 cells (AID 1347102); also: nearly all actives have a fitted effect of over 65% in size; also: potency is read from the fitted curve at half-maximal effect
Method in brief: (§1)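 Cells (500-1,000/well) in growth media were settled 5 h at 37 degrees C, then given compounds for 48 h. Viability was read as CellTiter-Glo luminescence. Primary runs used MIPE at 11 points (0.78 nM-46 µM) and NPC at 8 points (0.59 nM-46 µM); follow-ups used 11 points.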

[2] = qHTS of pediatric cancer cell lines to identify multiple opportunities for drug repurposing: Primary screen for OHS-50 cells (AID 1347103); also: nearly all actives have a fitted effect of over 40% in size; also: potency is read from the fitted curve at half-maximal effect
Method in brief: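 Cells (500-1,000/well) rested 5 h, then received compounds for 48 h; metabolically active cells were measured by CellTiter-Glo luminescence. Final concentrations spanned up to 46 µM (MIPE, 11-point) or 0.59 nM-46 µM (NPC, 8-point) in primary screens, 11-point in follow-ups.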

[3] = qHTS of pediatric cancer cell lines to identify multiple opportunities for drug repurposing: Primary screen for RD cells (AID 1347104); also: nearly all actives have a fitted effect of over 55% in size; also: potency is read from the fitted curve at half-maximal effect
Method in brief: (§2)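 Cells seeded at 500-1,000 cells/well in growth media, rested 5 hours at 37 degrees C, 5% CO2, then dosed; MIPE compounds at 11-point (from 0.78 nM) and NPC at 8-point (from 0.59 nM) final concentrations. Viability by CellTiter-Glo luminescence after 48 hours.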

[4] = qHTS of pediatric cancer cell lines to identify multiple opportunities for drug repurposing: Primary screen for MG 63 (6-TG R) cells (AID 1347105); also: nearly all actives have a fitted effect of over 50% in size; also: potency is read from the fitted curve at half-maximal effect
Method in brief: as §2

[5] = qHTS of pediatric cancer cell lines to identify multiple opportunities for drug repurposing: Primary screen for Rh30 cells (AID 1347107); also: nearly all actives have a fitted effect of over 75% in size; also: potency is read from the fitted curve at half-maximal effect
Method in brief: as §1

[6] = qHTS of pediatric cancer cell lines to identify multiple opportunities for drug repurposing: Primary screen for Rh41 cells (AID 1347108); also: nearly all actives have a fitted effect of over 70% in size; also: potency is read from the fitted curve at half-maximal effect;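 as to activity change, negative = cytotoxic: luminescence drop marks cytotoxic hits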
Method in brief: as §2

[7] = qHTS of pediatric cancer cell lines to identify multiple opportunities for drug repurposing: Primary screen for control Hh wild type fibroblast cells (AID 1347106); also: nearly all actives have a fitted effect of over 55% in size; also: potency is read from the fitted curve at half-maximal effect;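 as to activity change, negative = cytotoxic: a drop in luminescence marks cytotoxicity and a rise apparent proliferation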
Method in brief: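 Viability after 48 h compound treatment at 37C, 500-1,000 cells/well, read as ATP luminescence with CellTiter-Glo. Primary screens used 11-point (MIPE, 0.78 nM-46 µM) or 8-point (NPC, 0.59 nM-46 µM) final concentrations; follow-up screens used 11-point dilutions.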

[8] = qHTS of pediatric cancer cell lines to identify multiple opportunities for drug repurposing: Confirmatory screen for A673 cells (AID 1347110);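 also: cells exposed to compound for 48 h before the viability read; nearly all actives have a fitted effect of over 65% in size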; also: potency is read from the fitted curve at half-maximal effect
Method in brief: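 Concentration-response curves came straight from titrations: 11 points (0.78 nM to 46 µM) for MIPE and several concentrations (0.59 nM to 46 µM) for NPC in primary, 11 points in follow-up. Readout: ATP luminescence at 48 h.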

[9] = qHTS of pediatric cancer cell lines to identify multiple opportunities for drug repurposing: Confirmatory screen for SK-N-MC cells (AID 1347111);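 also: potency is read from the fitted curve at half-maximal effect; cells exposed to compound for 48 h before the readout; nearly all actives have a fitted effect of over 70% in size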
Method in brief: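 Metabolically active cells were quantified by ATP-dependent luminescence (CellTiter-Glo, 15 min at room temperature) following 48 h treatment. Cells had been plated at 500-1,000 per well and settled for 5 h beforehand.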

[10] = qHTS of pediatric cancer cell lines to identify multiple opportunities for drug repurposing: Confirmatory screen for BT-12 cells (AID 1347112); also: nearly all actives have a fitted effect of over 55% in size; also: potency is read from the fitted curve at half-maximal effect
Method in brief: as §1

[11] = qHTS of pediatric cancer cell lines to identify multiple opportunities for drug repurposing: Confirmatory screen for LAN-5 cells (AID 1347113); also: nearly all actives have a fitted effect of over 65% in size; also: potency is read from the fitted curve at half-maximal effect
Method in brief: as §1

[12] = qHTS of pediatric cancer cell lines to identify multiple opportunities for drug repurposing: Confirmatory screen for DAOY cells (AID 1347114); also: nearly all actives have a fitted effect of over 65% in size; also: potency is read from the fitted curve at half-maximal effect
Method in brief: (§3)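 Viability measured as metabolically active cells via CellTiter-Glo luminescence following 48 hours of compound exposure, 11-point dilutions in confirmatory testing. 500-1,000 cells/well plated 5 hours before dosing; controls were DMSO and 2.3 µM bortezomib.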

[13] = qHTS of pediatric cancer cell lines to identify multiple opportunities for drug repurposing: Confirmatory screen for BT-37 cells (AID 1347117); conditions: BT-37 pediatric cancer cells, viability; activity change, negative = cytotoxic: at 45.9 µM (top of the series); also: nearly all actives have a fitted effect of over 55% in size; also: potency is read from the fitted curve at half-maximal effect
Method in brief: as §1

[14] = qHTS of pediatric cancer cell lines to identify multiple opportunities for drug repurposing: Confirmatory screen for MG 63 (6-TG R) cells (AID 1347119); also: nearly all actives have a fitted effect of over 55% in size; also: potency is read from the fitted curve at half-maximal effect
Method in brief: as §1

[15] = qHTS of pediatric cancer cell lines to identify multiple opportunities for drug repurposing: Confirmatory screen for control Hh wild type fibroblast cells (AID 1347121); also: nearly all actives have a fitted effect of over 70% in size; also: potency is read from the fitted curve at half-maximal effect
Method in brief: as §1

[16] = qHTS of pediatric cancer cell lines to identify multiple opportunities for drug repurposing: Confirmatory screen for NB-EBc1 cells (AID 1347115);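 also: cells exposed to compound for 48 h before the viability read; nearly all actives have a fitted effect of over 45% in size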; also: potency is read from the fitted curve at half-maximal effect
Method in brief: as §1

[17] = qHTS of pediatric cancer cell lines to identify multiple opportunities for drug repurposing: Confirmatory screen for TC32 cells (AID 1347118)
Method in brief: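 Measured quantity: luminescence from CellTiter-Glo, reflecting metabolically active TC32 cells following 48 h of compound. Curves came straight from multi-point titrations, with 8 or 11 points in primary and 11 in confirmatory screening.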

[18] = qHTS of pediatric cancer cell lines to identify multiple opportunities for drug repurposing: Confirmatory screen for NB1643 cells (AID 1347109); also: nearly all actives have a fitted effect of over 45% in size; also: potency is read from the fitted curve at half-maximal effect
Method in brief: as §1

[19] = qHTS of pediatric cancer cell lines to identify multiple opportunities for drug repurposing: Confirmatory screen for SJ-GBM2 cells (AID 1347116); also: potency is read from the fitted curve at half-maximal effect; nearly all actives have a fitted effect of over 60% in size
Method in brief: as §3

[20] = qHTS of pediatric cancer cell lines to identify multiple opportunities for drug repurposing: Confirmatory screen for U-2 OS cells (AID 1347122); also: nearly all actives have a fitted effect of over 65% in size
Method in brief: as §1

Measured: Potency

Cn1cc(C[C@@H](N)C(=O)O)c2ccccc21
inactive: [1] | [2] | [3] | [4] | [5] | [6]

COc1cc(OC)cc(-c2ccc3ncc4ccc(=O)n(-c5ccc(N6CCNCC6)c(C(F)(F)F)c5)c4c3c2)c1
active: [1] 14.8 µM | [2] 4.32 µM | [3] 8.33 µM | [4] 14.8 µM | [7] 20.9 µM | [6] 3.72 µM

CCCCC(=O)O[C@]1(C(=O)CO)[C@@H](C)C[C@H]2[C@@H]3CCC4=CC(=O)C=C[C@]4(C)[C@@]3(F)[C@@H](O)C[C@@]21C
active: [9] 18.5 µM
not listed: [16] | [17] | [18] | [19] | [20]
inactive: all other assays above

Nc1ccn(C[C@@H](CO)OCP(=O)(O)O)c(=O)n1
inactive: [1] | [2] | [3] | [4] | [7] | [6]

C=CC(=O)Nc1ccc2ncnc(Nc3ccc(OCc4cccc(F)c4)c(Cl)c3)c2c1
inactive: [7]
active: [1] 7.43 µM | [2] 0.0043 µM | [3] 0.0296 µM | [4] 0.296 µM | [6] 0.235 µM | [8] 3.29 µM | [9] 7.37 µM | [10] 10.4 µM | [11] 20.8 µM | [12] 7.37 µM | [16] 20.8 µM | [13] 9270 nM | [17] 7370 nM | [14] 8.27 µM

CCC(C)CCCCC(=O)N[C@@H](CCN)C(=O)NC(C(=O)N[C@H](CCN)C(=O)N[C@@H]1CCNC(=O)C([C@@H](C)O)NC(=O)[C@@H](CCN)NC(=O)[C@@H](CCN)NC(=O)[C@@H](CC(C)C)NC(=O)[C@H](Cc2ccccc2)NC(=O)[C@H](CCN)NC1=O)[C@@H](C)O (stereo partly drawn) ({Octanoyl(6-Me)}-[Dab][ξThr(3R)][dDab][dDab][Dab]F[dL][dDab][dDab][ξThr(3R)]; lactam 4-C)
inactive: [1] | [2] | [3] | [4] | [7] | [6]

C[C@H](NCc1ccc2c(c1)nc(NC(=O)c1ccc(-c3cn[nH]c3)s1)n2CCc1ccccc1)C(C)(C)C
active: [1] 2.96 µM | [2] 1.09 µM | [3] 3.72 µM | [4] 2.96 µM | [5] 14.8 µM | [6] 2.35 µM | [18] 1.04 µM | [8] 0.928 µM | [9] 0.928 µM | [10] 2.93 µM | [11] 1.65 µM | [12] 2.93 µM | [16] 1.31 µM | [19] 928 nM | [13] 928 nM | [17] 928 nM | [14] 2.33 µM | [15] 10.4 µM

CN(N=O)C(=O)N[C@H]1C(O)OC(CO)[C@@H](O)[C@H]1O (stereo not given in full)
inactive: [1] | [2] | [3] | [4] | [5] | [6]

O=c1[nH]c(=O)n([C@H]2C[C@@H](O)[C@@H](CO)O2)cc1C=CBr
inactive: [1] | [2] | [3] | [4] | [5] | [6]

CC(C)C[C@@H](C=O)NC(=O)[C@H](CC(C)C)NC(=O)[C@H](CC(C)C)NC(=O)OCc1ccccc1 (Cbz-Leu-Leu-Leu-aldehyde)
active: [1] 1.32 µM | [2] 0.685 µM | [3] 0.662 µM | [4] 0.372 µM | [7] 2.96 µM | [5] 3.72 µM | [6] 1.48 µM | [8] 1.17 µM | [9] 0.369 µM | [10] 1.17 µM | [11] 1.04 µM | [12] 0.737 µM | [16] 1.47 µM | [13] 585 nM | [17] 827 nM | [14] 0.585 µM | [15] 5.85 µM

O=C(CCCCCCC(=O)Nc1cccnc1)NO
active: [1] 4.69 µM | [2] 4.32 µM | [3] 16.6 µM | [4] 18.7 µM | [5] 18.7 µM | [6] 11.8 µM

CC(=O)N1CCN(c2ccc(OCc3nn(C)c(C)c3-c3cccc4c(CCCOc5cccc6ccccc56)c(C(=O)O)n(Cc5cccnc5)c34)cc2)CC1
inactive: [18] | [10] | [16] | [13] | [14] | [15] | [20]
active: [1] 0.59 µM | [2] 0.109 µM | [3] 1.66 µM | [4] 14.8 µM | [7] 0.526 µM | [6] 0.743 µM | [9] 20.8 µM

COC(=O)[C@H](CCCN=C(N)N)NS(=O)(=O)c1ccc(C)cc1
inactive: [1] | [2] | [3] | [4] | [5] | [6]

CON=C(C(=O)N[C@@H]1C(=O)N2C(C(=O)O)=C(Cn3ccc(=N)n3CCO)CS[C@H]12)c1csc(N)n1
inactive: [1] | [2] | [3] | [4] | [5] | [6]

Cc1cc(O)c2c(c1)C(=O)c1cccc(O)c1C2=O
inactive: [1] | [2] | [3] | [4] | [5] | [6]

O=C(O)[C@H](CC(=O)N1C[C@@H]2CCCC[C@H]2C1)Cc1ccccc1
inactive: [1] | [2] | [3] | [4] | [5] | [6]
